{"source": "PubChem BioAssay AID686978", "about": "(National Center for Advancing Translational Sciences (NCATS), 2013)", "note": "The whole screen tested about 420,000 compounds, of which about 64,000 (15%) were called active. Roughly 27% stayed inconclusive and do not appear here. Calls follow the shape of the dose curve; as a rule, active = well fitted inhibition curve with a large enough effect; inconclusive = small, poorly fitted or top-dose-only effect; inactive = flat fitted curve, though single readings scatter. These entries were drawn from the full list. A call without a number means that no potency is given here. Peptide text beside a SMILES is read from it. Potency is read from the fitted curve at half-maximal effect.", "data": [{"assay": "qHTS for Inhibitors of human tyrosyl-DNA phosphodiesterase 1 (TDP1): qHTS in cells in absence of CPT; also: nearly all actives have a fitted effect of over 55% in size", "conditions": "DT40 Tdp1-/- hTDP1 cells, no CPT, ATP luminescence, 48 h; activity change, negative = growth inhibition: at 46.2 µM (top of the series)", "outline": "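A cellular qHTS used chicken DT40 cells lacking endogenous Tdp1 but carrying stably transfected human TDP1. Compounds were applied without camptothecin, and cell growth kinetics were judged by ATP-dependent luminescence after ≥48 hr.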", "values": [{"smiles": "CC1C(=O)Nc2ccccc2N1C(=O)c1ccc(F)cc1F", "note": "(configuration not stated)", "Potency": "inactive"}, {"smiles": "Cn1c(=O)n(CCc2ccccc2)c(=O)c2c1nc1n2CCCN1c1ccccc1", "Potency": "inactive"}, {"smiles": "O=C(CS(=O)(=O)Cc1ccccc1)Nc1cccnc1", "Potency": "inactive"}, {"smiles": "CC(=O)Cn1ncc(N2CCOCC2)c(Br)c1=O", "Potency": "inactive"}, {"smiles": "CCOc1ccc(N(CC)S(=O)(=O)N2CCCC(C(=O)NCc3ccc(SC)cc3)C2)cc1", "note": "(configuration not stated)", "Potency": "20.6 µM (active)"}, {"smiles": "Cc1ccc(C)c(NC(=O)CCC(=O)N/N=C2/CC(=O)CC(C)(C)C2)c1", "Potency": "inactive"}, {"smiles": "CCc1nn(CC(=O)NCC(C)c2ccccc2)c(=O)c2cc3occc3n12", "note": "(configuration not stated)", "Potency": "inactive"}, {"smiles": "Cc1nn(CC(=O)NCC2CCCO2)c(=O)c2cc3ccccc3n12", "note": "(configuration not stated)", "Potency": "inactive"}, {"smiles": "CN=C(NC#N)NCCSCc1nc[nH]c1C", "Potency": "inactive"}, {"smiles": "Cc1cc(C(F)(F)F)nn1-c1nc(-c2ccco2)cc(C(F)(F)F)n1", "Potency": "inactive"}, {"smiles": "O=C1C2(c3ccccc3)CN(CCCO)CC1(c1ccccc1)CN(CCCO)C2", "Potency": "inactive"}, {"smiles": "Cc1ccc(C)c(N2CCN(S(=O)(=O)c3ccc4c(c3)oc(=O)n4C)CC2)c1", "Potency": "inactive"}, {"smiles": "Cc1ccc(N2C(=O)C(Cc3ccccc3)NC2=S)cc1", "note": "(configuration not stated)", "Potency": "inactive"}, {"smiles": "CCCCN1C(=O)CCC(C(=O)O)C1c1ccc(OC)cc1", "note": "(configuration not stated)", "Potency": "inactive"}, {"smiles": "COc1cc(C(=O)NCc2nnc(SCC(=O)Nc3nc4ccc(C)cc4s3)o2)cc(OC)c1OC", "Potency": "4.61 µM (active)"}, {"smiles": "O=S(=O)(c1cccs1)N1CCN(Cc2ccccc2)CC1", "Potency": "inactive"}, {"smiles": "CCCNC(=O)C1(C)CCN(C(=O)c2ccc(F)cc2Cl)C1", "note": "(configuration not stated)", "Potency": "inactive"}, {"smiles": "O=C(Nc1cc(S(=O)(=O)N2CCOCC2)ccc1N1CCOCC1)c1c(F)cccc1Cl", "Potency": "inactive"}, {"smiles": "COc1ccc(OC)c(NC(=O)c2cccc(S(=O)(=O)N3CCN(C(C)=O)CC3)c2)c1", "Potency": "inactive"}, {"smiles": "COc1ccc(CCN2C(=O)c3oc4cc(C)cc(C)c4c(=O)c3C2c2ccccc2F)cc1OC", "note": "(configuration not stated)", "Potency": "2.91 µM (active)"}, {"smiles": "CC(=O)Nc1ccc(NC(=O)COc2ncnc3ccccc23)cc1", "Potency": "inactive"}, {"smiles": "CC1COc2ccccc2N1C(=O)c1ccc(F)cc1", "note": "(configuration not stated)", "Potency": "inactive"}, {"smiles": "N#C/C=C1\\Sc2ccccc2C(=O)N1CC(=O)N1CCN(S(=O)(=O)c2ccccc2)CC1", "Potency": "inactive"}, {"smiles": "CN(CC(=O)Nc1ccc(N2CCOCC2)cc1)CC(=O)Nc1ccccc1[N+](=O)[O-]", "Potency": "inactive"}, {"smiles": "CCOCCCNC(=O)c1cn(CC)c2ccc(S(=O)(=O)N3CCc4ccccc4C3)cc2c1=O", "Potency": "16.4 µM (active)"}, {"smiles": "COc1ccc(NC(=S)Nc2ccccc2Cl)cn1", "Potency": "inactive"}, {"smiles": "CCOC(=O)c1sc(NC(=O)C2CSC3(C)CCC(=O)N23)nc1C", "note": "(configuration not stated)", "Potency": "inactive"}, {"smiles": "CCOc1ccc(CC(=O)NC2CCN(Cc3ccccc3)CC2)cc1", "Potency": "inactive"}, {"smiles": "CCOC(=O)c1ccccc1C(=O)N1CCOCCOCCOCC1", "Potency": "inactive"}, {"smiles": "Cc1ccc(S(=O)(=O)N2CCN(C)CC2)cc1", "Potency": "inactive"}, {"smiles": "Cc1ccc(S(=O)(=O)N(CCc2ccccc2)c2ccc3c(c2)C2CC3CCN2C(=O)OCc2ccccc2)cc1", "note": "(configuration not stated)", "Potency": "9.2 µM (active)"}, {"smiles": "O=C(O)Cc1ccc(NC(=O)Nc2cccc3ccccc23)cc1", "Potency": "inactive"}, {"smiles": "O=C1C=C(c2cccc(Cl)c2)C[C@@H](c2ccc(F)cc2)C1", "Potency": "inactive"}, {"smiles": "O=C(C1CCN(S(=O)(=O)c2cnc[nH]2)CC1)N1CCN(Cc2ccc3c(c2)OCO3)CC1", "Potency": "20.6 µM (active)"}, {"smiles": "COCCNC(=O)C(c1ccc(O)cc1)N(C(=O)CCC(=O)Nc1nccs1)c1ccc(C)cc1", "note": "(configuration not stated)", "Potency": "inactive"}, {"smiles": "O=C(CNc1ccc(F)cc1F)NC(=O)NCc1ccco1", "Potency": "inactive"}, {"smiles": "COCCNc1nc(-n2nc(C)cc2C)nc2sc3c(c12)CCCC3", "Potency": "5.17 µM (active)"}, {"smiles": "Cc1ccc2nc(/C(C#N)=C/c3ccccc3F)[nH]c2c1", "Potency": "18.4 µM (active)"}, {"smiles": "Cc1ccc(CC(=O)N(C)CC(=O)N(CC(C)C)c2c(N)n(CC(C)C)c(=O)[nH]c2=O)cc1C", "Potency": "inactive"}, {"smiles": "O=C(Nc1ccc(Cl)cc1)C1Cc2c(-c3ccc4c(c3)OCO4)ccnc2O1", "note": "(configuration not stated)", "Potency": "20.6 µM (active)"}, {"smiles": "CN1CCCC(OC(=O)COc2ccc(Br)cc2)C1", "note": "(configuration not stated)", "Potency": "inactive"}, {"smiles": "Cc1cc(C(=O)N2CCCC2(C)C(=O)O)c(C)o1", "note": "(configuration not stated)", "Potency": "inactive"}, {"smiles": "O=C(COc1ccc(Cl)cc1)NCCC1=CCCCC1", "Potency": "inactive"}, {"smiles": "O=C1CSC(c2cccc(F)c2)N1c1ccc(O)cc1", "note": "(configuration not stated)", "Potency": "inactive"}, {"smiles": "Cc1cc(C(F)(F)F)n2ncc(-c3ccccc3)c2n1", "Potency": "inactive"}, {"smiles": "Cc1nccn1CCCNC(=O)CC1C(=O)NCCN1Cc1ccc(Cl)c(F)c1", "note": "(configuration not stated)", "Potency": "inactive"}, {"smiles": "O=C(Cn1nc(C(F)(F)F)c2c1CCC2)NCc1ccc(F)cc1", "Potency": "inactive"}, {"smiles": "CCn1c(/C=C/Nc2ccccc2)[n+](CC)c2ccc(C(=O)OCC(F)(F)F)cc21", "Potency": "14.6 µM (active)"}, {"smiles": "Nc1nc(NCc2ccccc2)n(-c2ccccc2)n1", "Potency": "inactive"}, {"smiles": "CC(C)C[C@@H](NC(=O)[C@H]1CCCN1C(=O)Cc1ccccc1)C(N)=O", "note": "(HELM PEPTIDE1{[O=C(Cc1ccccc1)[*:2]].[dP].[dL].[am]}$$$$V2.0)", "Potency": "inactive"}, {"smiles": "COc1ccc(CCNC(=O)C(=O)NCC2OCCN2S(=O)(=O)c2ccc(OC)c(C)c2)cc1", "note": "(configuration not stated)", "Potency": "18.4 µM (active)"}, {"smiles": "O=S(=O)(NCCc1ccccn1)c1cc(Cl)cc(Cl)c1O", "Potency": "inactive"}, {"smiles": "C=CCn1c(SCC(=O)NCC2CCCO2)nc2sc(C)c(C)c2c1=O", "note": "(configuration not stated)", "Potency": "inactive"}, {"smiles": "CS(=O)(=O)N(Cc1ccccc1Cl)c1ccc(C(=O)NCc2cccnc2)cc1", "Potency": "14.6 µM (active)"}, {"smiles": "CCC(Oc1ccccc1C)C(=O)Nc1ccc(S(=O)(=O)Nc2cc(C)on2)cc1", "note": "(configuration not stated)", "Potency": "inactive"}, {"smiles": "Cc1ccc(/C=C/C(=O)OCC(=O)NCc2ccc(Cl)cc2)o1", "Potency": "inactive"}, {"smiles": "CC(=O)c1cnc(SCC(=O)O)nc1C", "Potency": "inactive"}, {"smiles": "O=C(O)CC1S/C(=N\\N=C/c2ccccc2O)N(c2ccc(O)cc2)C1=O", "note": "(configuration not stated)", "Potency": "inactive"}, {"smiles": "Cc1nn(Cc2ccccc2)c(C)c1NS(=O)(=O)c1ccccc1", "Potency": "inactive"}, {"smiles": "O=[N+]([O-])c1ccc2nc(-c3ccccn3)[nH]c2c1", "Potency": "1.16 µM (active)"}, {"smiles": "CCC1(C)Cc2c(sc3nc(SC)[nH]c(=O)c23)CO1", "note": "(configuration not stated)", "Potency": "inactive"}, {"smiles": "CCOc1ccccc1NC(=O)Cc1cccs1", "Potency": "inactive"}]}]}
